Assay results reported in publication PMC8384837, “Expanding the binding specificity for RNA recognition by a PUF domain”.
Residue numbers refer to the chain shown, from its start.

Columns and labels:
Experiment in all cases: yeast three-hybrid, YBZ-1, SC-Leu-His + 0.5 mM 3-AT, 4 days
Settings in all cases: tags: N-Gal4 AD-HA kept; label: inside an RPR1-promoter hybrid RNA with tandem MS2 sites; ssRNA
PUM1 PUF domain R7-CHP = PUM1 PUF domain R7-CHP (Homo sapiens, UniProt Q14671 828-1176, S1079C;N1080H;E1083P)
How it was run: (§1)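 Each repeat of the Pumilio-1 PUF domain was randomized at its three base-contacting residues, and these libraries were co-expressed from a centromeric plasmid with matching RNA elements in strain YBZ-1. After four days on SC-Leu (input) or SC-Leu-His + 0.5 mM 3-AT (selection), the repeat regions were PCR-amplified and Illumina-sequenced. The interaction score compares variant frequency between input and selection as a log change, computed in log2 with a pseudocount of 1 for absent variants.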

PUM1 PUF domain R4-DHN = PUM1 PUF domain R4-DHN (Homo sapiens, UniProt Q14671 828-1176, N971D;Q975N)
How it was run: as §1

PUM1 PUF domain R4-WGD = PUM1 PUF domain R4-WGD (Homo sapiens, UniProt Q14671 828-1176, N971W;H972G;Q975D)
How it was run: as §1

PUM1 PUF domain R6-QWS = target: T1, PUM1 PUF domain R6-QWS (Homo sapiens, UniProt Q14671 828-1176, N1043Q;Y1044W;Q1047S)
T1 sequence: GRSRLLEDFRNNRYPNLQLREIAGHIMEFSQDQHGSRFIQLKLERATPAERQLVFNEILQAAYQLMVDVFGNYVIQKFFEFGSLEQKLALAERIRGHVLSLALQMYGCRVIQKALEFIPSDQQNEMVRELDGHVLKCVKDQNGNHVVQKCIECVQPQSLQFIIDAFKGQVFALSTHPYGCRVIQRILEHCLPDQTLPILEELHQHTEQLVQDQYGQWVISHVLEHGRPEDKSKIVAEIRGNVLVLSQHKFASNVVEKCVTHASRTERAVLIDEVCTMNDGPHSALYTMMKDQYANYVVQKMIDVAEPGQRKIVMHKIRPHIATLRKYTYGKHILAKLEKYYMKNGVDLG
How it was run: as §1

PUM1 PUF domain R5-MYG = PUM1 PUF domain R5-MYG (Homo sapiens, UniProt Q14671 828-1176, C1007M;R1008Y;Q1011G)
How it was run: as §1

PUM1 PUF domain R5-QCR = PUM1 PUF domain R5-QCR (Homo sapiens, UniProt Q14671 828-1176, C1007Q;R1008C;Q1011R)
How it was run: as §1

PUM1 PUF domain R8-RWH = PUM1 PUF domain R8-RWH (Homo sapiens, UniProt Q14671 828-1176, N1122R;Y1123W;Q1126H)
How it was run: as §1

PUM1 PUF domain R7-LFD = PUM1 PUF domain R7-LFD (Homo sapiens, UniProt Q14671 828-1176, S1079L;N1080F;E1083D)
How it was run: as §1

PUM1 PUF domain R3-HRR = PUM1 PUF domain R3-HRR (Homo sapiens, UniProt Q14671 828-1176, C935H;Q939R)
How it was run: as §1

PUM1 PUF domain R3-RDK = PUM1 PUF domain R3-RDK (Homo sapiens, UniProt Q14671 828-1176, C935R;R936D;Q939K)
How it was run: as §1

PUM1 PUF domain R3-VYY = PUM1 PUF domain R3-VYY (Homo sapiens, UniProt Q14671 828-1176, C935V;R936Y;Q939Y)
How it was run: as §1

PUM1 PUF domain R3-QPG = PUM1 PUF domain R3-QPG (Homo sapiens, UniProt Q14671 828-1176, C935Q;R936P;Q939G)
How it was run: as §1

PUM1 PUF domain R6-TFQ = target: T2, PUM1 PUF domain R6-TFQ (Homo sapiens, UniProt Q14671 828-1176, N1043T;Y1044F)
T2 sequence: T1 sequence with Q216T, W217F, S220Q
How it was run: as §1

PUM1 PUF domain R6-WWA = target: T3, PUM1 PUF domain R6-WWA (Homo sapiens, UniProt Q14671 828-1176, N1043W;Y1044W;Q1047A)
T3 sequence: T1 sequence with Q216W, S220A
How it was run: as §1

PUM1 PUF domain R2-DWL = PUM1 PUF domain R2-DWL (Homo sapiens, UniProt Q14671 828-1176, N899D;Y900W;Q903L)
How it was run: as §1

PUM1 PUF domain R5-WGF = PUM1 PUF domain R5-WGF (Homo sapiens, UniProt Q14671 828-1176, C1007W;R1008G;Q1011F)
How it was run: as §1

PUM1 PUF domain R3-VRL = PUM1 PUF domain R3-VRL (Homo sapiens, UniProt Q14671 828-1176, C935V;Q939L)
How it was run: as §1

PUM1 PUF domain R4-YRC = PUM1 PUF domain R4-YRC (Homo sapiens, UniProt Q14671 828-1176, N971Y;H972R;Q975C)
How it was run: as §1

PUM1 PUF domain R4-SIG = PUM1 PUF domain R4-SIG (Homo sapiens, UniProt Q14671 828-1176, N971S;H972I;Q975G)
How it was run: as §1

PUM1 PUF domain R5-DWM = PUM1 PUF domain R5-DWM (Homo sapiens, UniProt Q14671 828-1176, C1007D;R1008W;Q1011M)
How it was run: as §1

GGCUAGAACUAGUGGAUCCCCCGGCGCCCGGCGGCUCGAGCCCGGGUAAGUCUAAAUAGUCUGCAUGCCGCCGGGCGCCAUGCCUGCAGGUCGACUCUAGAAAACAUG
binding signal (PUM1 PUF domain R7-CHP): 2.32 log2 enrichment (interaction score)

GGCUAGAACUAGUGGAUCCCCCGGCGCCCGGCGGCUCGAGCCCGGGUAAGUGUAUAUAGUCUGCAUGCCGCCGGGCGCCAUGCCUGCAGGUCGACUCUAGAAAACAUG
binding signal (PUM1 PUF domain R4-DHN): 4.74 log2 enrichment (interaction score)
binding signal (PUM1 PUF domain R4-WGD): 4.21 log2 enrichment (interaction score)

GGCUAGAACUAGUGGAUCCCCCGGCGCCCGGCGGCUCGAGCCCGGGUAAGUGGAAAUAGUCUGCAUGCCGCCGGGCGCCAUGCCUGCAGGUCGACUCUAGAAAACAUG
binding signal (PUM1 PUF domain R6-QWS): 3.82 log2 enrichment (interaction score)

GGCUAGAACUAGUGGAUCCCCCGGCGCCCGGCGGCUCGAGCCCGGGUAAGUGUUAAUAGUCUGCAUGCCGCCGGGCGCCAUGCCUGCAGGUCGACUCUAGAAAACAUG
binding signal (PUM1 PUF domain R5-MYG): 3.99 log2 enrichment (interaction score)
binding signal (PUM1 PUF domain R5-QCR): 3.91 log2 enrichment (interaction score)

GGCUAGAACUAGUGGAUCCCCCGGCGCCCGGCGGCUCGAGCCCGGGUAAGCGUAAAUAGUCUGCAUGCCGCCGGGCGCCAUGCCUGCAGGUCGACUCUAGAAAACAUG
binding signal (PUM1 PUF domain R8-RWH): 5.97 log2 enrichment (interaction score)

GGCUAGAACUAGUGGAUCCCCCGGCGCCCGGCGGCUCGAGCCCGGGUAAGUUUAAAUAGUCUGCAUGCCGCCGGGCGCCAUGCCUGCAGGUCGACUCUAGAAAACAUG
binding signal (PUM1 PUF domain R7-LFD): 2.92 log2 enrichment (interaction score)

GGCUAGAACUAGUGGAUCCCCCGGCGCCCGGCGGCUCGAGCCCGGGUAAGUGUACAUAGUCUGCAUGCCGCCGGGCGCCAUGCCUGCAGGUCGACUCUAGAAAACAUG
binding signal (PUM1 PUF domain R4-DHN): 2.6 log2 enrichment (interaction score)

GGCUAGAACUAGUGGAUCCCCCGGCGCCCGGCGGCUCGAGCCCGGGUAAGUGUAAGUAGUCUGCAUGCCGCCGGGCGCCAUGCCUGCAGGUCGACUCUAGAAAACAUG
binding signal (PUM1 PUF domain R3-HRR): 2.66 log2 enrichment (interaction score)

GGCUAGAACUAGUGGAUCCCCCGGCGCCCGGCGGCUCGAGCCCGGGUAAGUGUAAUUAGUCUGCAUGCCGCCGGGCGCCAUGCCUGCAGGUCGACUCUAGAAAACAUG
binding signal (PUM1 PUF domain R3-RDK): 2.64 log2 enrichment (interaction score)
binding signal (PUM1 PUF domain R3-HRR): 0.15 log2 enrichment (interaction score)
binding signal (PUM1 PUF domain R3-VYY): 5.47 log2 enrichment (interaction score)
binding signal (PUM1 PUF domain R3-QPG): 3.7 log2 enrichment (interaction score)

GGCUAGAACUAGUGGAUCCCCCGGCGCCCGGCGGCUCGAGCCCGGGUAAGUGAAAAUAGUCUGCAUGCCGCCGGGCGCCAUGCCUGCAGGUCGACUCUAGAAAACAUG
binding signal (PUM1 PUF domain R6-TFQ): 6.64 log2 enrichment (interaction score)
binding signal (PUM1 PUF domain R6-WWA): 2.47 log2 enrichment (interaction score)

GGCUAGAACUAGUGGAUCCCCCGGCGCCCGGCGGCUCGAGCCCGGGUAAGUGUAAAAAGUCUGCAUGCCGCCGGGCGCCAUGCCUGCAGGUCGACUCUAGAAAACAUG
binding signal (PUM1 PUF domain R2-DWL): 6.44 log2 enrichment (interaction score)

GGCUAGAACUAGUGGAUCCCCCGGCGCCCGGCGGCUCGAGCCCGGGUAAGUGUCAAUAGUCUGCAUGCCGCCGGGCGCCAUGCCUGCAGGUCGACUCUAGAAAACAUG
binding signal (PUM1 PUF domain R5-QCR): 4.97 log2 enrichment (interaction score)

GGCUAGAACUAGUGGAUCCCCCGGCGCCCGGCGGCUCGAGCCCGGGUAAGUGUGAAUAGUCUGCAUGCCGCCGGGCGCCAUGCCUGCAGGUCGACUCUAGAAAACAUG
binding signal (PUM1 PUF domain R5-WGF): 4.79 log2 enrichment (interaction score)

GGCUAGAACUAGUGGAUCCCCCGGCGCCCGGCGGCUCGAGCCCGGGUAAGUGUAAAUAGUCUGCAUGCCGCCGGGCGCCAUGCCUGCAGGUCGACUCUAGAAAACAUG
binding signal (PUM1 PUF domain R3-VRL): 3.56 log2 enrichment (interaction score)
binding signal (PUM1 PUF domain R6-QWS): 3.91 log2 enrichment (interaction score)
binding signal (PUM1 PUF domain R5-MYG): 1.26 log2 enrichment (interaction score)
binding signal (PUM1 PUF domain R4-YRC): 4.13 log2 enrichment (interaction score)
binding signal (PUM1 PUF domain R4-SIG): 3.64 log2 enrichment (interaction score)
binding signal (PUM1 PUF domain R6-WWA): 4.79 log2 enrichment (interaction score)
binding signal (PUM1 PUF domain R5-DWM): 2.57 log2 enrichment (interaction score)
binding signal (PUM1 PUF domain R8-RWH): 4.7 log2 enrichment (interaction score)
